Assay outcomes as filed in PubChem BioAssay.
L major viab: Leishmania major promastigote growth inhibition, primary screen; hit rate 9% among 200,000; inhibition, % at 10 µM; Leishmania major promastigotes, resazurin fluorescence viability; AID 1063, 2008; in the data active = inhibition above about 50%;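 also: promastigotes grown with compound for 44 hours at 28 °C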
Cl transport mod: KCC2 cotransporter modulators, thallium flux, primary screen, cell-based, HEK293 KCC2, FluoZin-2 fluorescence, MLSMR | KCC2 cells, thallium flux FluoZin-2 fluorescence | hit rate 2.2% among 190,000 | B-score of Tl+ flux slope (higher = more flux/activation; lower = inhibition) at 10 µM | AID 1456, 2008;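 active = thallium flux slope and its plate-corrected score both differing from the plate sample mean at a set confidence after two filtering rounds, in either direction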;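 also: slope of fluorescence scaled to starting intensity during 10 to 20 s after thallium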
Target sequence (Q9H2X9 whole entry, looked up): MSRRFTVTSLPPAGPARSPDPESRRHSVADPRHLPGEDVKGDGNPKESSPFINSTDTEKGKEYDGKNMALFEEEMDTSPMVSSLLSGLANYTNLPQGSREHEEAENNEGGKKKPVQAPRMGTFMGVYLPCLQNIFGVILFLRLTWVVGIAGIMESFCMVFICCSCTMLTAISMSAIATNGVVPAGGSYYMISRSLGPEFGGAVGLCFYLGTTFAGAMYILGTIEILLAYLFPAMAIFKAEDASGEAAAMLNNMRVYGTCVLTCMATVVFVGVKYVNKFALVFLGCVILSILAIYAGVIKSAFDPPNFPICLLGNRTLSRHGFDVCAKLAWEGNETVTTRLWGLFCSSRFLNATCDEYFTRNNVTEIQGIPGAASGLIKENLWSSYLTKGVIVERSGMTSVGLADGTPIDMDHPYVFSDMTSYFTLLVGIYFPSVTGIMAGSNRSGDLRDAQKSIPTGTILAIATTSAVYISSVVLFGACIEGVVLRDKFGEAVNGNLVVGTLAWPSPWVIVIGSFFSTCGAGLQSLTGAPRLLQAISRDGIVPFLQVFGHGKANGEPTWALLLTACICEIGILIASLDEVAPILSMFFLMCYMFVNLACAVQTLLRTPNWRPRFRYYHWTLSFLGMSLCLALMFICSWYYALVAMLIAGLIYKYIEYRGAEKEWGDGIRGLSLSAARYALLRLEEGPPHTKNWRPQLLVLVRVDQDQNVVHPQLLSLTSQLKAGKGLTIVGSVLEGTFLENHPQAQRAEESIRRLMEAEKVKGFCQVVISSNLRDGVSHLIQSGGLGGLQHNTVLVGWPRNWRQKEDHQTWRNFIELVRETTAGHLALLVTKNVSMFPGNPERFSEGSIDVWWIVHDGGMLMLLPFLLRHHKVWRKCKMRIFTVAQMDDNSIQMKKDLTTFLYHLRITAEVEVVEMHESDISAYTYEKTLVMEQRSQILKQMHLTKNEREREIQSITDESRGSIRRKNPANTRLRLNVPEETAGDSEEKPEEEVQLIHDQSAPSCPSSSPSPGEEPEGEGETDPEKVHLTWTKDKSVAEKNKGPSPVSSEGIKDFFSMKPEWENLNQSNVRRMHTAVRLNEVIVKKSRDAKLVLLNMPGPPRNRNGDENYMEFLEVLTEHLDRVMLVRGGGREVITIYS
Calpain2 inh: inhibitors of pig calpain II, primary screen, biochemical, fluorogenic peptide substrate, 1536-well; inhibition, % at 16 µM; purified calpain II, 30 min; AID 1236, 2008; hit rate 0.37% among 220,000;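 active = inhibition above about 50%, limit read from the data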
WT yeast gro inh: growth inhibition of WT strain, primary screen, mitochondrial fusion inhibitor project, WT and mutant strains, chemical genetic; AID 1362, 2008; mitochondrial fusion phenotypic screen; hit rate 2.1% among 190,000; inhibition, % at 10 µM; in the data active = inhibition above about 58%; tested in S. cerevisiae
ROMK mod: ROMK potassium channel modulators, primary screen, cell-based, thallium flux, MLSMR library; Tet-inducible ROMK, thallium flux fluorescence; actives lie on both sides; B-score at 10 µM; hit rate 2% among 130,000; AID 1918, 2009;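 active = signal ratio slope over the read window, or its plate-corrected B-score, at least 3 SD from the plate mean, either direction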;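 also: B-score of the F/F0 ratio slope over 7 to 12 s after thallium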
Of the large screens only hits and unclear results are named; the others gave an inactive call. A selection: hits, their analogues and other compounds. The true share with any hit is near 12%.

CC(C)(C)[C@@H]1C=C(C(=O)N2CCN(Cc3ccc4c(c3)OCO4)CC2)O[C@H](OCc2ccc(CO)cc2)C1	WT yeast gro inh 94 (no result: ROMK mod)
COc1ccc(/C=N/NC(=S)Nc2cccc(C(=O)O)c2)cc1	none
CCN(CC)c1ccc(/C=C(/C#N)c2nc3ccc(C)cc3[nH]2)c(OC(C)C)c1	L major viab 100 (no result: ROMK mod)
COc1ccc(S(=O)(=O)N(CCc2ccccc2)CC(=O)NC(C)C)cc1	none (no result: Cl transport mod)
Cc1ccc(-n2ncc(C(=O)NCc3ccc4c(c3)OCO4)c2NC(=O)c2ccco2)cc1C	none (no result: Cl transport mod, ROMK mod)
CCOc1cc(/C=N/N=C(\N)c2nonc2N)cc(Br)c1OCc1cccc2ccccc12	none
O=C(c1cccc([N+](=O)[O-])c1)c1ccc2c(c1)OCCOCCOCCOCCO2	none (no result: L major viab, WT yeast gro inh, ROMK mod)
CCCC(=O)NC(=S)Nc1cccc(Cl)c1N1CCCCC1	WT yeast gro inh 60.1 (no result: Cl transport mod, ROMK mod)
C/C(=N\NC(=S)NC(C)C)c1ccco1	none
Oc1c(C(c2ccccn2)N2CCCCC2)cc(Cl)c2cccnc12 (configuration not stated)	L major viab 74
COc1ccc(/C=C/c2nc(N)nc(-c3ccccc3O)n2)cc1OC	L major viab 93
Nc1cc2nn(-c3ccccc3)nc2cc1Cl	none
Cc1[nH]c2ccc(F)cc2c1CCN(Cc1ccco1)C(=S)NC(C)(C)C	WT yeast gro inh 66.8
O=C(O)c1ccc(N/N=C/c2cccc(F)c2)cc1	L major viab 64.9 (no result: ROMK mod)
CCCSC(=O)N(CC)CC(=O)Nc1c(CC)cccc1CC	none
CCOP(=O)(OCC)C(Nc1cccc(C(F)(F)F)c1)c1ccc(C)cc1 (configuration not stated)	L major viab 59 (no result: ROMK mod)
CC(C)(C)NNC(=S)Nc1ccc(S(=O)(=O)N2CCOCC2)cc1	none
CCOC(=O)c1cnc(-c2ccccc2)nc1N1CC(C)OC(C)C1 (configuration not stated)	none
O=C(NCCCN1CCOCC1)c1ccc(Br)cc1	L major viab 52 (no result: Cl transport mod)
COc1cc(/C=N/NC(=O)c2cccnc2)ccc1OCC(=O)Nc1ccc(C)cc1	L major viab 55 (no result: ROMK mod)
COc1ccc(/C=N/NC(=O)c2nn(-c3ccc(Cl)cc3)c(=O)c3c(N)scc23)cc1	L major viab 69
Cc1cc(C(=O)COC(=O)C2=NNC(=O)CC2)c(C)n1-c1ccc(OC(F)F)cc1	none
CCOc1ccc(Br)cc1C1C(C(=O)OC)=C(N)Oc2cc(N(C)C)ccc21 (configuration not stated)	L major viab 100, WT yeast gro inh 59
COc1ccc(/C=N/Nc2c(Cl)cc(Cl)cc2Cl)cc1CN1CCOCC1	none
N#Cc1cnc(N)c(Br)c1	none
CCOc1cc(/C=N/NC(N)=S)cc(Br)c1OCc1ccccc1C	L major viab 100.0
CC1=NN(C(N)=S)C(=O)C1N=Nc1c(C)cc(C)cc1C (configuration not stated)	WT yeast gro inh 61 (no result: ROMK mod)
CCOC(=O)c1cnc(-n2nc(C)cc2C)nc1NCCO	none (no result: Cl transport mod, ROMK mod)
O=C(COC(=O)C1CCCN1C(=O)C12CC3CC(CC(C3)C1)C2)c1ccc(Br)cc1 (configuration not stated)	none
CCOC(=O)c1cnc(-n2nc(C)cc2C)nc1NNc1cc(-c2ccccc2)nc(C)n1	L major viab 100
CCCCn1nc2cc(C(=O)NCC34CC5CC(CC(C5)C3)C4)ccc2c1OC	L major viab 59 (no result: ROMK mod)
Cc1cc(Br)c2c(c1)/C(=C/C(=O)c1cccs1)C(=O)N2	L major viab 100
CCc1nnc(NC(=O)c2ccc(S(=O)(=O)N(C)c3ccccc3)cc2)o1	L major viab 82.8
NS(=O)(=O)c1ccc(NC(=S)NCc2ccc(Cl)cc2)cc1	Calpain2 inh 56 (no result: ROMK mod)
CN(C1=C(NC(=O)c2ccccc2)C(=O)c2ccccc2C1=O)C1CCS(=O)(=O)C1 (configuration not stated)	L major viab 99 (no result: ROMK mod)
COc1ccc(C2C(C#N)=C(N)N(c3cccnc3)C3=C2C(=O)CC(C)(C)C3)cc1OC (configuration not stated)	none
CCOC(=O)c1c(NC(=O)C2CCCO2)sc(C(N)=O)c1C (configuration not stated)	none
Cc1cc2cc(CN(Cc3cccs3)C(=S)NCC3CCCO3)c(=O)[nH]c2cc1C (configuration not stated)	L major viab 96
CCN(CC)C(=O)C1CCCN(Cc2nc(-c3cccs3)no2)C1 (configuration not stated)	none (no result: Cl transport mod)
CCOc1cccc(/C=N/Nc2ccc(S(=O)(=O)N(CC)CC)cn2)c1O	L major viab 82
COC(=O)C1=C(C)N(c2ccc(Cl)cc2)/C(=C/c2ccc(O)cc2)C1=O	L major viab 84
O=C(CC1C(=O)NCCN1Cc1c(F)cccc1Cl)NCCCn1cccn1 (configuration not stated)	none (no result: L major viab, WT yeast gro inh, ROMK mod)
CCN(CC)C(=O)C(=O)c1cc(C)n(-c2ccc(F)cc2)c1C	none
CCn1c(C)nc2cc(C(=O)OC(C(F)(F)C(F)F)C(F)(F)C(F)F)ccc21	L major viab 100 (no result: ROMK mod)
CCOC(=O)c1ccc(Cl)c(S(=O)(=O)N2CCCC2)c1	none
C=C1C(C(=O)Nc2ccc(OC)cc2)C1C(=O)Nc1ccc(OC)cc1 (configuration not stated)	none (no result: L major viab, WT yeast gro inh, ROMK mod)
COC(=O)c1sccc1NC(=O)CSCCc1ccccn1	none
CCCC(=O)Nc1ccc(C(=O)NNC(=S)NC(=O)c2cccs2)cc1	L major viab 99 (no result: ROMK mod)
CCc1nc2ccc(C(=O)O)cc2nc1CC	L major viab 50.5 (no result: ROMK mod)
CCCCc1ccc(NC(=S)N2CCCC(C)C2)cc1 (configuration not stated)	WT yeast gro inh 75
CCN1CCc2c(sc(NC(=O)c3ccc(S(=O)(=O)N4CCOCC4)cc3)c2C(N)=O)C1	none (no result: ROMK mod)
COc1ccc([N+](=O)[O-])cc1CSc1nnc(NC(C)=O)s1	none
Cc1cc(Cl)cc(Cl)c1OCCCCN(C)C	L major viab 86 (no result: ROMK mod)
CCC(C)NCCOCCOc1cc(C)c(Cl)c(C)c1 (configuration not stated)	L major viab 87
COc1ccc(/C=C2\SC(=S)N(CC(=O)OCC(=O)Nc3cc(Cl)cc(Cl)c3)C2=O)cc1	none (no result: L major viab, WT yeast gro inh)
CC(C)c1nc(NCc2ccccc2)c(C#N)c2c1CCCC2	none
COC(=O)c1sc(NC(=S)NC(=O)c2ccccc2Cl)nc1C	Cl transport mod 50.4 (no result: ROMK mod)
COc1ccc(NC(=S)NC(NC(=O)c2cccc(Cl)c2)C(Cl)(Cl)Cl)c([N+](=O)[O-])c1 (configuration not stated)	L major viab 94 (no result: ROMK mod)
CCOc1ccc(-c2n[nH]c(C)c2Oc2ccc(OC)cc2)c(O)c1	none (no result: Cl transport mod)
Cc1cc(NC(=O)c2ccccc2F)ncc1NC(=O)c1cccs1	none
Cc1ccc(/C=C/C(=O)N2CCC(Cc3ccccc3)CC2)cc1	WT yeast gro inh 67
CCOC(=O)C1=C(C)NC(=S)N(C(C)=O)C1c1ccc(OC)c(OC)c1 (configuration not stated)	none (no result: L major viab, WT yeast gro inh)
c1ccc(Nc2nc3ccccc3o2)cc1	none
CN1CCN(c2nc(-c3ccccc3)c3cc(Cl)ccc3n2)CC1	L major viab 86 (no result: ROMK mod)
COc1ccccc1NC(=S)NC(NC(=O)CC(C)C)C(Cl)(Cl)Cl (configuration not stated)	none
